Experimental data as given in ChEMBL document CHEMBL2218924, “A broad activity screen in support of a chemogenomic map for kinase signalling research and drug discovery” (Biochem J, 2013).

Assays:
[1] = target: T1, Muscle, skeletal receptor tyrosine-protein kinase (Homo sapiens) (UniProt O15146); details: at 1 µM
T1 sequence (whole entry): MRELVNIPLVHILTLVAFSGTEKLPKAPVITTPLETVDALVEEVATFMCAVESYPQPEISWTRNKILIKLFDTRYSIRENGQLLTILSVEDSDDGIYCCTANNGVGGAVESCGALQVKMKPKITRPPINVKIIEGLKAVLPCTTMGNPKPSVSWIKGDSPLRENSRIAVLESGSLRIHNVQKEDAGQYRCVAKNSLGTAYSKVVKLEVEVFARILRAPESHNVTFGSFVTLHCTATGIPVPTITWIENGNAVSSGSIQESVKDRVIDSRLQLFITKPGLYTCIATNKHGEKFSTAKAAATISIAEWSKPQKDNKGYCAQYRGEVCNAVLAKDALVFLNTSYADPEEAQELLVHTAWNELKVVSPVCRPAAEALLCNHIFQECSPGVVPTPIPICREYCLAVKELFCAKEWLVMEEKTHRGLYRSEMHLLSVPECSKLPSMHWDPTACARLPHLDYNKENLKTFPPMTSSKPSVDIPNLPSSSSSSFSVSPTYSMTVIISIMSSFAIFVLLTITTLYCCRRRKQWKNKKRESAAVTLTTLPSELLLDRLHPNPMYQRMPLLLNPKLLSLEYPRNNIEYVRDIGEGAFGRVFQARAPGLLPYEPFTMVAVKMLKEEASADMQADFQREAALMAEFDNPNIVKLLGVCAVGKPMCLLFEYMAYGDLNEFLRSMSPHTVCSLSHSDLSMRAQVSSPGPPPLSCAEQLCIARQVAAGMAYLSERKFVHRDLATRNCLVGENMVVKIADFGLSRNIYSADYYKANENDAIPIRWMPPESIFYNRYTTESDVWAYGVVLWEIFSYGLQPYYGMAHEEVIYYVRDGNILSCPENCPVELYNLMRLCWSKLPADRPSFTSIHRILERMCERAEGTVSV

[2] = target: T1, Muscle, skeletal receptor tyrosine-protein kinase (Homo sapiens); details: at 10 µM
[3] = target: T2, Serine/threonine-protein kinase Nek11 (Homo sapiens) (UniProt Q8NG66); details: at 1 µM
T2 sequence (whole entry): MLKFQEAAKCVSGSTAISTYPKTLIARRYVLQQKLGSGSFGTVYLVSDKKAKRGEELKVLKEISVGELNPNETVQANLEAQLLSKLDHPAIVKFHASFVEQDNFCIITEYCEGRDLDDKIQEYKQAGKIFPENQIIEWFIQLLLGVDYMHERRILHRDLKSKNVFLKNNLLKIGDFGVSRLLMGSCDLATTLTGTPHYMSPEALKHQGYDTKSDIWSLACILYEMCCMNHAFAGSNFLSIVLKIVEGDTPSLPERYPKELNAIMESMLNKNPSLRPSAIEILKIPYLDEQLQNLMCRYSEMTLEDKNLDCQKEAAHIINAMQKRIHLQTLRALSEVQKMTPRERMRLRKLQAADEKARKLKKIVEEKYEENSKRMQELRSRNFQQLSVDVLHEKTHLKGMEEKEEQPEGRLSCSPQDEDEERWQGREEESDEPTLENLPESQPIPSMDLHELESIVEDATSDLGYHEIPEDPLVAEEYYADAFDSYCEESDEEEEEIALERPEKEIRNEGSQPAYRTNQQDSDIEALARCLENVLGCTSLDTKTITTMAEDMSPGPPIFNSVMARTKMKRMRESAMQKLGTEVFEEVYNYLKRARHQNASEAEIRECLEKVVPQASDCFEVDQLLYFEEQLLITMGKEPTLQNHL

[4] = target: T2, Serine/threonine-protein kinase Nek11 (Homo sapiens); details: at 10 µM
[5] = target: T3, Serine/threonine-protein kinase Nek2 (Homo sapiens) (UniProt P51955); details: at 10 µM
T3 sequence (whole entry): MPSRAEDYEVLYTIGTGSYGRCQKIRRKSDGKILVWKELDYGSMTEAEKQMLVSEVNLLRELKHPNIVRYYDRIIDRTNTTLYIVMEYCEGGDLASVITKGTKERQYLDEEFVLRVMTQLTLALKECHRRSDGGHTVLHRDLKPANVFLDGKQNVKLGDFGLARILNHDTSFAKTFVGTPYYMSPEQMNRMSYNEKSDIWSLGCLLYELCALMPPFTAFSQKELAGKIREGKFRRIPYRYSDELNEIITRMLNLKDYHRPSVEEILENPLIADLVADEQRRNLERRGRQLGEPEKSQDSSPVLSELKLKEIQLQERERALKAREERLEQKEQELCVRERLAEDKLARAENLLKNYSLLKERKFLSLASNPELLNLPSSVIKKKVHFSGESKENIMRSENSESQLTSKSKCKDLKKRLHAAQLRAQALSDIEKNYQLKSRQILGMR

[6] = target: T4, Serine/threonine-protein kinase Nek3 (Homo sapiens) (UniProt P51956); details: at 1 µM
T4 sequence (whole entry): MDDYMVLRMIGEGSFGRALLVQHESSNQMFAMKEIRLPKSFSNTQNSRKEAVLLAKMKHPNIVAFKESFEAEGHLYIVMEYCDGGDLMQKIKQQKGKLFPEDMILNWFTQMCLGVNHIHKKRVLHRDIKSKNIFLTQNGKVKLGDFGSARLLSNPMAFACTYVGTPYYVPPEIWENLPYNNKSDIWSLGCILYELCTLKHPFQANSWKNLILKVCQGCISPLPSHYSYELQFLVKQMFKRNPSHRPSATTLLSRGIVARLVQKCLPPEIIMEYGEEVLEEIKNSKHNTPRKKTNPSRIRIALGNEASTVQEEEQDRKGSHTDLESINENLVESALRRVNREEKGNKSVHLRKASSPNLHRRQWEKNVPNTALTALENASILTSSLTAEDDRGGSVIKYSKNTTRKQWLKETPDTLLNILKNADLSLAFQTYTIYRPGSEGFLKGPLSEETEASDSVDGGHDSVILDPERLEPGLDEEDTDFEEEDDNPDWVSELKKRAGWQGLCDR

[7] = target: T4, Serine/threonine-protein kinase Nek3 (Homo sapiens); details: at 10 µM
[8] = target: Serine/threonine-protein kinase tousled-like 2 (Homo sapiens) (UniProt Q86UE8); details: at 1 µM
Chain of Serine/threonine-protein kinase tousled-like 2 (Homo sapiens) (Q86UE8 whole entry, looked up): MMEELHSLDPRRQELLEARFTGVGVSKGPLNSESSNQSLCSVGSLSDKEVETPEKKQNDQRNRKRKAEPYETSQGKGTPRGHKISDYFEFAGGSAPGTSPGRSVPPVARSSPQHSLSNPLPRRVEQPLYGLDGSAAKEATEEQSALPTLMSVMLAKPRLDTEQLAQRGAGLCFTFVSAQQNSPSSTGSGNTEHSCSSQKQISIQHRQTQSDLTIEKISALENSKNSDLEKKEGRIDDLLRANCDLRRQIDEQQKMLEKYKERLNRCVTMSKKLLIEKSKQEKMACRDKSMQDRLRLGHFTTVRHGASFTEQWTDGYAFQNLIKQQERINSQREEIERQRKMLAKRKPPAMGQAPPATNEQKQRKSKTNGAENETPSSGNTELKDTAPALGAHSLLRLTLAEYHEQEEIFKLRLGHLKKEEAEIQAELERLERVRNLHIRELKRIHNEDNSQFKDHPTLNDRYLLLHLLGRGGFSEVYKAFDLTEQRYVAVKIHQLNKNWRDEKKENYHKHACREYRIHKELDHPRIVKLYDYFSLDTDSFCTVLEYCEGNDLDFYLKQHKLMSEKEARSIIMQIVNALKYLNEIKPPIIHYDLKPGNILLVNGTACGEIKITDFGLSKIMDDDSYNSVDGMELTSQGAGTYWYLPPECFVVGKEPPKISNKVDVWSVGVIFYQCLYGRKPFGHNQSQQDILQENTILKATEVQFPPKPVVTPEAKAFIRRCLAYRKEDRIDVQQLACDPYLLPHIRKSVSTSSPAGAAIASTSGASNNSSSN

[9] = target: Serine/threonine-protein kinase tousled-like 2 (Homo sapiens) (UniProt Q86UE8); details: at 10 µM
[10] = target: T3, Serine/threonine-protein kinase Nek2 (Homo sapiens); details: at 1 µM

SMILES	residual activity [1]	residual activity [2]	residual activity [3]	residual activity [4]	residual activity [5]	residual activity [6]	residual activity [7]	residual activity [8]	residual activity [9]	residual activity [10]
O=C(CCCc1ccc(-c2ccccc2F)cc1)Nc1ccc(O)cc1	96%	84%	67%	60%	106%	89%	103%	103%	95%	
O=C1Nc2ccc(Cl)cc2/C1=C/c1cc(Cl)c(O)c(Cl)c1	81%	23%	52%	65%	89%	115%	84%		87%	88%
CC(C)(C)n1nc(Cc2cccc3ccccc23)c2c(N)ncnc21	121%	76%	91%	82%	97%	108%	105%	104%	97%	78%
NCCNc1ncc(C(N)=O)c(Nc2cccc(C(F)(F)F)c2)n1	107%	75%	71%	80%		106%	78%			
Nc1n[nH]c2nc3ccccc3nc12	76%	87%	70%	80%	81%	80%	83%	91%	81%	115%
O=C1NC(=O)c2c1c1c3ccccc3[nH]c1n1cncc21	72%	55%	36%	34%	63%	77%	86%	74%	58%	77%
O=S(=O)(c1cccc2cnccc12)N1CCCNCC1					100%					
N#C/C(=C\c1ccc(O)c(O)c1)C(=O)NCc1ccccc1			103%	103%					85%	
O=C1NC(=O)C(c2c[nH]c3ccccc23)=C1c1c[nH]c2ccccc12		60%	63%	59%				51%	9%	
Cc1cc(C)c(/C=C2\C(=O)Nc3ccccc32)[nH]1		12%		98%			106%	105%	62%	
Nc1nccc(-c2c(-c3ccc(F)cc3)ncn2C2CCNCC2)n1			68%	77%						
CC(C)(C)c1nc2c3ccc(F)cc3c3c(=O)[nH]ccc3c2[nH]1			98%	55%	102%					
Nc1ncnc2c1c(-c1ccc(Oc3ccccc3)cc1)cn2C1CCCC1	83%	37%	102%		69%	105%	55%	92%	82%	77%
Nc1ncnc2[nH]nc(Nc3ccc(F)cc3)c12		76%	57%	42%		82%	81%	105%		
COc1cc2nccc(Oc3ccc(NC(=O)Nc4cc(C)on4)c(Cl)c3)c2cc1OC	17%	3%	77%					104%	100%	
Nc1ncnc2c1cnn2-c1ccccc1		88%	79%	88%	99%		91%			83%
COc1cc2c(cc1OC)-c1n[nH]c(Nc3cccc(F)c3)c1C2					80%	114%	100%			82%
O=C1Cc2c([nH]c3ccc(Br)cc23)-c2ccccc2N1	42%	3%			80%	81%	72%	89%	78%	95%
O=C(O)/C=C/c1cc(Br)c(Br)c(Br)c1Br	106%	98%	85%	54%		81%	108%	101%	93%	

SMILES	residual activity [1]	residual activity [2]	residual activity [3]	residual activity [4]	residual activity [5]	residual activity [6]	residual activity [7]	residual activity [8]	residual activity [9]	residual activity [10]
CCCCc1c(-c2ccc(O)cc2)[nH]c2nccnc12	81%	62%	80%	88%		88%	79%	91%	80%	
O=C(Nc1nc2ccccc2n1CCN1CCOCC1)c1cccc([N+](=O)[O-])c1			84%	74%		106%	85%			75%
COc1ccc(COc2ccc(Cc3cnc(N)nc3N)cc2OC)cc1			110%	115%						
O=C1NC(=O)C(c2cn(CCCO)c3ncccc23)=C1c1cnccn1	81%	84%	72%	82%				98%	82%	
CN([C@@H](Cc1ccc(OS(=O)(=O)c2cccc3cnccc23)cc1)C(=O)N1CCN(c2ccccc2)CC1)S(=O)(=O)c1cccc2cnccc12	115%					99%	99%			
N#C/C(=C1/Nc2ccccc2S1)c1ccnc(NCCc2cccnc2)n1			45%	6%	82%					
COc1ccc(CNC(=O)Nc2ncc([N+](=O)[O-])s2)cc1	68%	67%	51%	66%					74%	
O=c1c(-c2ccc(F)cc2)c(-c2ccncc2)[nH]n1-c1ccc(Cl)cc1			81%	78%						
Fc1ccc(-c2nc3n(c2-c2ccncc2)CCS3)cc1			77%	83%						
Nc1nc(Nc2ccc(S(N)(=O)=O)cc2)nn1C(=O)c1c(F)cccc1F		20%	56%		70%		71%	68%	17%	96%
O=c1cc(N2CCOCC2)oc2c(-c3ccccc3)cccc12										81%
N#Cc1c(NC(=O)c2cccc3ccccc23)sc2c1CCCC2	96%	78%	82%	72%		76%		100%	96%	
NC(=O)c1ccc(-c2nc(-c3ccc4c(c3)OCCO4)c(-c3ccccn3)[nH]2)cc1			57%	65%	91%	85%	93%	91%	87%	95%
CCOC(=O)c1c(C)[nH]c(/C=C2\C(=O)Nc3ccccc32)c1C			97%	98%					98%	
COc1cc2ncnc(Nc3cccc(Cl)c3)c2cc1OC	121%	101%			111%	111%		119%	101%	
CC(C)N(CCC(=O)c1ccc2ccccc2c1)Cc1ccccc1	87%	79%			88%			86%	80%	81%
Oc1cccc(-c2nc(N3CCOCC3)c3oc4ncccc4c3n2)c1			98%	98%		117%	69%		95%	
O=C(c1ccccc1)c1ccc(N2CCOCC2)cc1O		86%	89%							90%
